The results in this text go back to PubChem BioAssay.

Assay [1] concerns Plasmodium falciparum Sir2 (PF13_0152, Sir2A). Nature of the assay: pfSir2 binders on small-molecule microarrays, primary screen, biochemical, small-molecule microarray, 635 nm fluorescence (AID 1098).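 Further: score merges spot fluorescence intensity with its signal-to-noise ratio.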 The following applies: small-molecule microarray binding, fluorescence 635 nm; higher = more signal.
The nature of assay [2]: small-molecule microarray binders of probe aDKK1, primary screen, biochemical, biotinylated probe, 635/667 nm fluorescence (AID 1099).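 Further: score merges 667nm spot fluorescence with signal to noise across triplicate slides.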 The following applies: higher = more signal.
The nature of assay [3]: small-molecule microarray binders of probe aCHRDL2, primary screen, biochemical, biotinylated probe, 635/667 nm fluorescence (AID 1100). Particulars: higher = more signal.
A short description of assay [4]: splicing luciferase reporter signal modulators, primary screen, spliceosome inhibition project, cell-based, HEK293, splice +/- reporter (AID 1101).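 Further: HEK293 cells carrying a splicing-competent luciferase reporter gene; test concentration not given here.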 The following applies: luminescence, 24 h, higher = more signal, called active from +8 up or from −8 down. For orientation: Reporter assays use an easily measured gene product as a stand-in for the process of interest.
Assay [5] addresses Fibroblast growth factor 10 (Homo sapiens) (UniProt O15520). The assay can be described thus: FGF10 binders on small-molecule microarrays, primary screen, biochemical, small-molecule microarray, 635 nm fluorescence (AID 1102). Particulars: FGF10 binding, fluorescence 635 nm, higher = more signal.
For assay [6], the system named is glycogen synthase kinase-3 (GSK3A per assay name; protocol says GSK3B). Nature of the assay: GSK3 binders on small-molecule microarrays, primary screen, biochemical, small-molecule microarray, 635 nm fluorescence, GSK3A (AID 1103). Further: the record names both GSK3A and GSK3B. Particulars: small-molecule microarray binding, fluorescence 635 nm; higher = more signal.
Assay [7] addresses Epidermal growth factor receptor (Homo sapiens) (UniProt P00533). Nature of the assay: EGFR binders on small-molecule microarrays, primary screen, biochemical, small-molecule microarray, 635 nm fluorescence (AID 1104).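 Further: score merges 667 nm emission intensity with spot signal to noise over triplicate slides.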 The following applies: EGFR binding, higher = more signal.
For assay [8], the target named is Follistatin-related protein 3 (Homo sapiens) (UniProt O95633). Nature of the assay: FSTL3 binders on small-molecule microarrays, primary screen, biochemical, small-molecule microarray, 635 nm fluorescence (AID 1105).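 Further: score merges emission near 667 nm and signal to noise per printed spot across three slides.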 The following applies: FSTL3 binding, higher = more signal.
For assay [9], the target named is Dickkopf-related protein 1 (Homo sapiens) (UniProt O94907). Nature of the assay: DKK1 binders on small-molecule microarrays, primary screen, biochemical, small-molecule microarray, 635 nm fluorescence scan (AID 1106).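 Further: score merges emission near 667 nm with signal to noise over three replicate slides.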 Particulars: DKK1 binding, higher = more signal.
For assay [10], the system named is Inhibin beta A chain (activin A). Nature of the assay: INHBA (activin A) binders on microarrays, primary screen, biochemical, small-molecule microarray, 635 nm fluorescence scan (AID 1107).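 Further: mouse activin A protein probed at 4.33 µg/mL on printed slides; score merges bound-protein fluorescence near 667 nm with spot signal-to-noise.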 The following applies: small-molecule microarray binding, higher = more signal.
For assay [11], the system named is Human papillomavirus type 1a protein E7 (residues 44-93). Nature of the assay: HPV1a E7 fragment binders on microarrays, primary screen, biochemical, small-molecule microarray, residues 44-93, 635 nm fluorescence (AID 1108).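 Further: E7 fragment applied at 1 µg/mL in TBST for 1 h at 4 C; score combines spot fluorescence with its signal to noise ratio.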 Particulars: small-molecule microarray binding, fluorescence 635 nm; higher = more signal.
Assay [12] is described as follows: modulators of HCV replicon luciferase signal, primary screen, HCV replication inhibitor project, Huh7 cells, luciferase reporter (AID 1109).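 Further: huh7 hepatoma cells harbouring a luciferase neomycin HCV replicon reporter; luciferase luminescence as measure of HCV replicon replication; test concentration not given here.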 The following applies: 48 h, higher = more signal. (In general: In antiviral work, replicon cells carry a viral genome segment that copies itself.)
Assay [13] has as its target Left-right determination factor 2 (Homo sapiens) (UniProt O00292). The assay can be described thus: LEFTY2 binders on small-molecule microarrays, primary screen, biochemical, small-molecule microarray, 635 nm fluorescence scan (AID 1110). Particulars: LEFTY2 binding, higher = more signal.
The target in assay [14] is Calmodulin-1 (Homo sapiens) (UniProt P0DP23). The assay can be described thus: CALM1 binders on microarrays, EGTA buffer, profiling panel, biochemical, small-molecule microarray, Cy5-labelled CALM1 (AID 1111).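 Further: labelled calmodulin applied in Tris saline Tween buffer holding calcium plus EGTA and DTT.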 Particulars: Cy5-CALM1 binding fluorescence, higher = more signal.
The target is the same in assay [15]. The assay can be described thus: calcium-bound CALM1 binders on microarrays, profiling panel, artefact control for SMM control-protein annotation, biochemical, small-molecule microarray, Cy5-labelled CALM1, plus calcium (AID 1112).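 Further: score merges spot fluorescence with signal to noise from triplicate slides.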 Particulars: Cy5-CALM1 binding fluorescence, higher = more signal.
Assay [16] in a line: small-molecule microarray binders of probe aWnt5a, primary screen, biochemical, biotinylated probe, 635/667 nm fluorescence (AID 1113).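 Further: score merges 667 nm fluorescence intensity with signal-to-noise per printed feature.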 The following applies: higher = more signal.
Assay [17] is described as follows: small-molecule microarray binders of probe aShh, primary screen, biochemical, biotinylated probe, 635/667 nm fluorescence (AID 1114).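 Further: probe is biotin-labelled aShh protein from a stem cell growth factor screen; measures binding of labelled protein to compounds printed on the slide; score merges feature fluorescence at 667 nm with signal-to-noise.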 The following applies: higher = more signal.
Assay [18] in a line: small-molecule microarray binders of probe aNog, primary screen, biochemical, biotinylated probe, 635/667 nm fluorescence (AID 1115).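 Further: probe is biotinylated aNog protein used at 0.15 µg/mL for 1 h at 4 C; z-score combines 667 nm fluorescence of each spot with its signal to noise.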 Particulars: higher = more signal.
For assay [19], the target named is Torsin-1A-interacting protein 1 (Homo sapiens) (UniProt Q5JTV8). Nature of the assay: LAP1 binders from COS7 cell lysate, primary screen, small-molecule microarray, 635/667 nm fluorescence (AID 1116). Particulars: COS7-hLAP1 lysate binding, 635 nm fluorescence, higher = more signal.
Assay [20] has as its target Alpha-bungarotoxin (Bungarus multicinctus) (UniProt P60615). The assay can be described thus: alpha-bungarotoxin binders on microarray, profiling panel, artefact control for SMM control protein annotation, biochemical, small-molecule microarray, Alexa647 label, 635/667 nm fluorescence (AID 1117). The following applies: alpha-BTX-A647 binding fluorescence, higher = more signal.

Active and inactive are the calls of the source.

Sequence of Alpha-bungarotoxin (Bungarus multicinctus) (P60615 whole entry, looked up): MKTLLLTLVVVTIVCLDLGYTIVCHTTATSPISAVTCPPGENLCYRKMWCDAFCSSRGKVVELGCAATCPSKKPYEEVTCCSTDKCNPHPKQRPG
Sequence of Epidermal growth factor receptor (Homo sapiens) (P00533 whole entry, looked up): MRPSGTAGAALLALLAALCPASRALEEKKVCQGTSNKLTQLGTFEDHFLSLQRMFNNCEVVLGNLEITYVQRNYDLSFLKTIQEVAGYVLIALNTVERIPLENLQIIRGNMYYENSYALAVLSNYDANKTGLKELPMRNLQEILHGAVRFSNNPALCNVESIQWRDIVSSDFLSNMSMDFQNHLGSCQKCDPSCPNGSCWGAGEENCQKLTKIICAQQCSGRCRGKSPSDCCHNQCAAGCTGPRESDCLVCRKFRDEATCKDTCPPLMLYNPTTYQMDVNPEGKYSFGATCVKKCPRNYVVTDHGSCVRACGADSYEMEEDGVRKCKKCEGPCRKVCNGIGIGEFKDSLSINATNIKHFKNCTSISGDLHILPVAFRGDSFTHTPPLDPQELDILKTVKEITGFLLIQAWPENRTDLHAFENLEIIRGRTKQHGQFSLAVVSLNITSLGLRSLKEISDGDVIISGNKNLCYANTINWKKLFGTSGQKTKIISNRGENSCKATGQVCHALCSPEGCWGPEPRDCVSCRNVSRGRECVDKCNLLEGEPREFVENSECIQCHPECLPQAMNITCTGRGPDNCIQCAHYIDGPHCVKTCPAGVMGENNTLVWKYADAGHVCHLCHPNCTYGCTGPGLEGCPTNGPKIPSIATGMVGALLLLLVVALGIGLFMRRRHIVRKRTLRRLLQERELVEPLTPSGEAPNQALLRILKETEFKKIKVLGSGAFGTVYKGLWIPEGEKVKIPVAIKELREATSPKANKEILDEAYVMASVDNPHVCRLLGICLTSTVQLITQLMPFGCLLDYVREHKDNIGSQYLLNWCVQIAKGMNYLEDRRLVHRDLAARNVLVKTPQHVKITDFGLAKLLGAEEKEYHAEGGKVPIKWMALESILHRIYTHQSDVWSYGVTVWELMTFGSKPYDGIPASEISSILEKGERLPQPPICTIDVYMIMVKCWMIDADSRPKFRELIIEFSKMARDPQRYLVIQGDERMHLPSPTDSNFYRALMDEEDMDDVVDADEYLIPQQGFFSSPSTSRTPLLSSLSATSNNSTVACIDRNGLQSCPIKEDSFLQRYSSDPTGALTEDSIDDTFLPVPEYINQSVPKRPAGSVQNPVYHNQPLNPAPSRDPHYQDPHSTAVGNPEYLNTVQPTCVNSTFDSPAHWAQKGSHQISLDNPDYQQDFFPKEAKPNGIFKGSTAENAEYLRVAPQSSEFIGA
Sequence of Left-right determination factor 2 (Homo sapiens) (O00292 whole entry, looked up): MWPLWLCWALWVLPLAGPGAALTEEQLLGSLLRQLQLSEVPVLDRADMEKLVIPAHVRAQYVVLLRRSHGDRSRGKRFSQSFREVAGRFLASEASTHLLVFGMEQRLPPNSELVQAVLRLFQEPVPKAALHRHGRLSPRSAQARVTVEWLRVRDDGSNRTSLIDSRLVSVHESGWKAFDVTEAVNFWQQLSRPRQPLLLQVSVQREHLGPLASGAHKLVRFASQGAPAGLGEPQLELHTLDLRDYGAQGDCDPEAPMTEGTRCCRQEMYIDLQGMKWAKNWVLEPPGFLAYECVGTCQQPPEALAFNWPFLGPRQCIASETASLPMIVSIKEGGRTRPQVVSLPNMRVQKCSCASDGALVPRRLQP
Sequence of Follistatin-related protein 3 (Homo sapiens) (O95633 whole entry, looked up): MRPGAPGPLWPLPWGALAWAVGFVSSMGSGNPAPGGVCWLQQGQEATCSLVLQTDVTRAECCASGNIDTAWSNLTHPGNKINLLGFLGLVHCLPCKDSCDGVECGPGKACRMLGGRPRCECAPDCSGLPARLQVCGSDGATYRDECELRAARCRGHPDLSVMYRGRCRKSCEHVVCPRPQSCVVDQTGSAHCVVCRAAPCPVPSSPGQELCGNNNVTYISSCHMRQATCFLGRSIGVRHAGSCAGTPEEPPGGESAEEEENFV
Sequence of Torsin-1A-interacting protein 1 (Homo sapiens) (Q5JTV8 whole entry, looked up): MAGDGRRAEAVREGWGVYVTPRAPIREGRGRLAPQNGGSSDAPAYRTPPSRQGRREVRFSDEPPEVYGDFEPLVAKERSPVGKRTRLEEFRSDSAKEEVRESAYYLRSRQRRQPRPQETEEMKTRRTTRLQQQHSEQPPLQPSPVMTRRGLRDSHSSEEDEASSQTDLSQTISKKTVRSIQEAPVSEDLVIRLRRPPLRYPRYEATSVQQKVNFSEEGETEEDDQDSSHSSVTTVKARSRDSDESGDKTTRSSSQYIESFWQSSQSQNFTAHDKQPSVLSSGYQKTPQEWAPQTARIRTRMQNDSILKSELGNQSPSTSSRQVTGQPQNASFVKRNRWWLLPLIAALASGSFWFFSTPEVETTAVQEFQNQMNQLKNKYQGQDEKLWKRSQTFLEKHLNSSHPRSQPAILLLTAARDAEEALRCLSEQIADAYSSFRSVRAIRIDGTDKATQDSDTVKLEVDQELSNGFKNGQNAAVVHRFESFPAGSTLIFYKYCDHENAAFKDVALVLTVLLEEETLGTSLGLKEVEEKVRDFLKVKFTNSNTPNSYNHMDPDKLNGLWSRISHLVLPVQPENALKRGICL
Sequence of Fibroblast growth factor 10 (Homo sapiens) (O15520 whole entry, looked up): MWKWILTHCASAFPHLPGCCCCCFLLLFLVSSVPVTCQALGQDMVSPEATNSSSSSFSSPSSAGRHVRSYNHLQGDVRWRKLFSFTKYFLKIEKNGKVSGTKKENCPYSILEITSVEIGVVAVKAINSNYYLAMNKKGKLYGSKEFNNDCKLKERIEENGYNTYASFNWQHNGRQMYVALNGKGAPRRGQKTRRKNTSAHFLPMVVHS
Sequence of Dickkopf-related protein 1 (Homo sapiens) (O94907 whole entry, looked up): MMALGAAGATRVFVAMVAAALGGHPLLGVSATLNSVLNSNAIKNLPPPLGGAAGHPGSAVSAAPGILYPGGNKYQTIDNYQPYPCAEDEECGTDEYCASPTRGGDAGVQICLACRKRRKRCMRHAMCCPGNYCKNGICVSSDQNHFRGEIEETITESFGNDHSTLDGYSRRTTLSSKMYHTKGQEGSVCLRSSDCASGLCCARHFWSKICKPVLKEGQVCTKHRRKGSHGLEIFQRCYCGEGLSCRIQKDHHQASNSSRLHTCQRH

For the compound `COc1ccc(CCNC(=O)[C@@]2(C)c3ccccc3C(=O)N(Cc3ccc(OC(F)(F)F)cc3)[C@H]2c2ccc(CO)cc2)cc1`, the composite z-score is 0.738 in assay [1]; 0.781 in assay [2]; -0.325 in assay [3]; 1.19 in [5]; 1.3 in assay [6]; 0.743 in assay [7]. The composite z-score in [8] is 0.286; in assay [9], 1; in assay [10], -0.307; in [11], 1.06; in [13], 0.243; in [14], -0.717. Moreover, the composite z-score in [15] was -0.944; in [16], 0.0148; in assay [17], 0.0181; in [18], -0.737; in assay [19] it was 0.986; in assay [20] it was 1.04. Also, the z-score is -0.383 (inactive) in assay [4] and -1.84 in assay [12].

For the compound `C=C(C(=O)CC[C@H](OC(=O)c1ccccc1-c1ccccc1C(=O)O)c1ccc(OCCO)cc1)C(C)C`, the composite z-score was 1.26 in assay [1]; 0.157 in assay [2]; 0.0371 in [3]; 1.04 in assay [5]; 0.114 in assay [6]; -0.242 in assay [7]. The composite z-score worked out at 0.0428 in [8]; 0.339 in assay [9]; 0.548 in [10]; 1.38 in [11]; 0.0164 in [13]; 0.275 in [14]. Also, the composite z-score was -0.37 in assay [15]; 0.204 in assay [16]; 0.0639 in [17]; 1.14 in [18]; 0.735 in assay [19]; 0.971 in [20]. In addition, the z-score in [4] is -0.47 (inactive); in assay [12], -1.26.

As to `CCCCC=C[C@@H](NC(=O)C(C)(C)C)c1ccccc1`, the composite z-score in assay [1] stood at 0.641; in assay [2], 0.715; in assay [3] it was 0.609; in assay [5], 0.548; in [6], 1.25; in [7] it was 0.357. Moreover, the composite z-score in assay [8] was determined as 0.508; in assay [9] it was 0.15; in [10], 0.173; in assay [11], 1.28; in assay [13] it was 0.466; in assay [14], 0.815. Besides, the composite z-score is 0.113 in assay [15]; 0.0357 in assay [16]; 0.54 in [17]; 0.863 in [18]; -0.334 in [19]; 0.82 in assay [20]. Moreover, the results for the z-score in [4] and in [12] were 0.41 (inactive) and -3.07, respectively.

Regarding `COCCOC(=O)N1C(=O)[C@@]2(c3cc(C#CCNC(N)=O)ccc31)[C@H](C(=O)N1CCN(c3ncccn3)CC1)[C@H]1C(=O)O[C@H](c3ccccc3)[C@H](c3ccccc3)N1[C@@H]2c1ccc(O)cc1`, the composite z-score in assay [1] was 0.505; in assay [2], -0.326; in [3], -0.47; in assay [5], -0.735; in assay [6] it was -0.438; in assay [7], -1.14. The composite z-score in assay [8] is -0.997; in assay [9] it was -1.92; in [10], -0.853; in [11], -0.381; in [13], -1.67; in assay [14], -0.777. Further, the composite z-score was -0.686 in [15]; -0.408 in [16]; -0.461 in assay [17]; -0.294 in assay [18]; -0.92 in assay [19]; 0.165 in assay [20]. Moreover, the z-score in [4] is -0.428 (inactive); in [12], 0.894.

Consider `C=C(C(=O)CC[C@@H](OC(=O)c1cccnc1)c1cccc(OCCO)c1)C(C)C`, for which the composite z-score was 1.32 in assay [1]; 0.28 in assay [2]; 0.0064 in assay [3]; 0.959 in [5]; -0.521 in assay [6]; 0.111 in assay [7]. In addition, the composite z-score was 0.343 in assay [8]; 0.109 in assay [9]; 0.867 in [10]; -0.501 in [11]; 0.415 in [13]; -0.323 in assay [14]. In addition, the composite z-score in [15] is -1.4; in assay [16], -0.0405; in assay [17] it was -0.123; in [18], -0.0784; in [19], 0.534; in assay [20], 0.316. Moreover, the z-score was 3.07 (inactive) in assay [4] and -2.12 in assay [12].
